About 79,000 compounds went through this panel and 15% of them were active in at least one assay; those are over-represented in the sample as a whole. Calls of active or inactive are those of the source. Rule as the data show it: active = growth inhibition above about 70%; inactive = the rest.
Experiments:
[1] = NCI Yeast Anticancer Drug Screen. Data for the rad50 strain (AID 155);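 also: 0% = growth of vehicle-only cultures of the same strain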; conditions: S. cerevisiae rad50 strain growth inhibition; at 50.0 µM; stronger effect = higher value
Outline: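 Genetically altered yeast (DNA repair pathway); compound treatment; growth inhibition vs vehicle ctrl.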

[2] = NCI Yeast Anticancer Drug Screen. Data for the mec2-1 strain (AID 157); conditions: S. cerevisiae mec2-1 strain, at 50.0 µM, stronger effect = higher value
Outline: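 Cells of the genetically defined mec2-1 yeast strain are incubated with test compound. Inhibition of growth is calculated against vehicle-treated controls.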

[3] = NCI Yeast Anticancer Drug Screen. Data for the sgs1 mgt1 strain (AID 161);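 also: 0% = growth of cultures given vehicle only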; conditions: S. cerevisiae sgs1 mgt1 strain, at 50.0 µM, stronger effect = higher value
Outline: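 Test agents were incubated with a DNA-repair-mutant yeast strain. Growth was then read and compared against vehicle-treated controls.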

[4] = NCI Yeast Anticancer Drug Screen. Data for the cln2 rad14 strain (AID 165);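 also: 0% = growth equal to vehicle treated cultures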; conditions: S. cerevisiae cln2 rad14 strain, at 50.0 µM, stronger effect = higher value
Outline: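 The screen exposed genetically defined yeast (cln2 rad14) to test compounds and scored growth inhibition relative to vehicle-treated controls.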

[5] = NCI Yeast Anticancer Drug Screen. Data for the bub3 strain (AID 167); conditions: S. cerevisiae bub3 mutant strain, at 50.0 µM, stronger effect = higher value
Outline: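 Yeast carrying a defined mutation is treated with each compound, and growth is compared with that of vehicle-exposed cells to give inhibition.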

[6] = NCI Yeast Anticancer Drug Screen. Data for the mlh1 rad18 strain (AID 175); conditions: S. cerevisiae mlh1 rad18 strain growth inhibition; at 50.0 µM; stronger effect = higher value
Outline: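 Compound-treated yeast growth, normalised to vehicle controls. Strain bears defined DNA repair mutations.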

Measured: growth inhibition

NC(=O)CCl
inactive: [1] 6% | [2] -0.8% | [3] -2.6% | [4] -1.45% | [5] 12.4% | [6] -12.9%

CC(C)N1C(=O)NC(=O)C2(CCCC2)C1=O
inactive: [1] -2.15% | [2] 3.05% | [3] -1.5% | [4] -28.4% | [5] -12.6% | [6] -2.5%

COc1cc(C2c3cc4c(cc3OC(C)(O)C2C(C)=O)OCO4)cc(OC)c1OC (configuration not stated)
inactive: [1] -10.2% | [2] -0.15% | [3] 3.9% | [4] -18.6% | [5] -1.1% | [6] -7.45%

O=C(O)C(F)(F)C(F)(Cl)C(F)(F)C(F)(Cl)C(F)(F)Cl (configuration not stated) (tested in a mixture with another compound)
inactive: [1] -7.65% | [2] -12.8% | [3] -12.7% | [4] -28.2% | [5] 1.1% | [6] -6.2%

O=C1CCC(=O)N1c1ccc([As](=O)(O)O)cc1
inactive: [1] -2.55% | [2] -9.15% | [3] 13.2% | [4] -28.1% | [5] 0.6% | [6] -16.9%

N#CS.[Co+3].[NH-]CC[NH-].[NH-]CC[NH-].[NH-]CC[SH2+]
inactive: [1] 12.2% | [2] 43% | [3] 13.2% | [4] 3.2% | [5] 35.6% | [6] 9.65%

N.N.N.N.N.NC(=O)[O-].[Co+3].[I-]
inactive: [1] -14.1% | [2] 3.9% | [3] -13.1% | [4] 25.7% | [5] -7.75% | [6] -15.7%

N#CC(C#N)=Cc1cccc(F)c1
inactive: [1] 37% | [2] 25.2% | [3] 19.4% | [4] 15.6% | [5] 20.2% | [6] 31.9%

CCC(/C=N/N=C(N)N)=N\N=C(N)N
inactive: [1] 8.4% | [2] -2.6% | [3] -0.75% | [4] -18.4% | [5] 19.9% | [6] -10.3%

N=C(N)N.[O]=[Cr](=[O])([OH])[OH]
inactive: [1] 29.4% | [2] -39.9% | [3] 37.5% | [4] 10.6% | [5] 26.8% | [6] 30.6%

CC(C)(O)/C=C/C(=O)[C@](C)(O)[C@H]1[C@H](O)C[C@@]2(C)[C@@H]3CC=C4[C@@H](C[C@H](O)C(=O)C4(C)C)[C@]3(C)C(=O)C[C@]12C
inactive: [1] 8.3% | [2] -14.6% | [3] -6.7% | [4] 0.55% | [5] -12.8% | [6] 1.8%

CC(=O)[O-].CC(=O)[O-].O=C(N/N=C/c1cc(Cl)cc(Cl)c1O)c1ccncc1.[Ni+2]
inactive: [1] -12.6% | [2] 18.4% | [3] 19.1% | [4] -22.2% | [5] -0.05% | [6] 16.9%

C[CH2][Sn](/[CH]=C\CO)([CH2]C)[CH2]C
inactive: [1] 63% | [4] 43.8%
active: [2] 77.8% | [3] 85.2% | [5] 93.6% | [6] 94.6%

CCOP(=O)(OCC)O/N=C(/C#N)c1ccccc1
inactive: [1] 11.3% | [2] -6.4% | [3] 18.4% | [4] -0.35% | [5] -7.45% | [6] -1%

CC(Br)[N+](=O)[O-] (configuration not stated)
inactive: [1] 28.8% | [2] 4.9% | [3] 5.4% | [4] 13.8% | [5] -8.7% | [6] 5.35%

CC(=N\O)/C(C)=N/O.CC(=N\O)/C(C)=N/O.CC(=N\O)/C(C)=N/O.CC(=N\O)/C(C)=N/O.[Cu].[Cu]
inactive: [1] -7.15% | [2] 12.9% | [3] -22.1% | [4] -8.2% | [5] -13.9% | [6] -4.2%

CCC1(O)C(=O)OCc2c1cc1n(c2=O)Cc2cc3cc(N)ccc3nc2-1 (configuration not stated)
active: [1] 85% | [2] 88.5% | [3] 77.5% | [6] 72.2%
inactive: [4] 56.8% | [5] 56.1%

NNC(N)=NCCCC(N)C(=O)O (configuration not stated)
inactive: [1] -22% | [2] -42% | [3] -34.3% | [4] 5.2% | [5] -45.6% | [6] -16.6%

CC(=O)C(Sc1ccccc1[N+](=O)[O-])C(C)=O.[Co]
inactive: [1] 33.2% | [2] 9.5% | [3] 4.75% | [4] -1.3% | [5] 6.45% | [6] 15.8%

CC(=O)C(C(C)=O)C(C)=O.[Cr]
inactive: [1] 4.85% | [2] -15.1% | [3] -3.6% | [4] 11.1% | [5] -16.1% | [6] 6.45%

O=[N+]([O-])c1ccc(N2CC2)c([N+](=O)[O-])c1
inactive: [1] 1.85% | [2] -1.95% | [3] 10.5% | [4] 20% | [5] -0.95% | [6] 5.45%

O=C(CCBr)Nc1ccc(Cl)cc1C(=O)c1ccccc1
inactive: [1] 6.65% | [2] 5.5% | [3] 10.2% | [4] -2% | [5] 54.8% | [6] -5.95%

c1ccc(N2CCN(c3ccccc3)CC2)cc1
inactive: [1] -31.7% | [2] -8.35% | [3] -1.15% | [4] -57.5% | [5] 37.8% | [6] 13.8%

COc1ccc(Oc2cc3c(cc2OC)CCN(C)C3)cc1
inactive: [1] 15.9% | [2] 7.7% | [3] 20.1% | [4] -0.6% | [5] -22.9% | [6] -6.6%

[NH-]C(CCC(N)=O)C(=O)O.[NH-]C(CCC(N)=O)C(=O)O.[Pd+2] (configuration not stated)
inactive: [1] -14.6% | [2] -3.2% | [3] -7.55% | [4] -71.6% | [5] -1.1% | [6] -8.1%

O=S(=O)(F)c1ccccc1
inactive: [1] 35.8% | [2] -0.6% | [3] -11.4% | [4] -59.8% | [5] 2.1% | [6] 6.85%

O=P1(Oc2ccccc2)N(CCCl)CCN1c1ccccc1 (configuration not stated)
inactive: [1] -12.2% | [2] -44.8% | [3] 7.15% | [4] 13.2% | [5] 32.1% | [6] -4.65%

O=c1[nH]c2ccc([As](O)O)cc2[nH]1
inactive: [1] -14.8% | [2] -14.9% | [3] -4.9% | [4] -17.8% | [5] -8.25% | [6] 0.75%

Cc1nnc(NC2=NCCO2)s1
inactive: [1] -4.2% | [2] -5.5% | [3] -1.6% | [4] -28.1% | [5] -14.2% | [6] -4%

CCC[CH2][Sn]([CH2]CCC)([O]C(=O)CN)[O]C(=O)CN
inactive: [1] 29.9% | [2] 17.9% | [3] 35.4% | [4] 22% | [5] 19.1% | [6] 44.1%

CC1CN1C1=C(Br)C(=O)C(N2CC2C)=C(Br)C1=O (configuration not stated)
inactive: [2] 23.1% | [4] -3.05% | [5] 62%
active: [1] 73.7% | [3] 84% | [6] 79.8%

O=C(O)c1ccc(=O)[nH]c1
inactive: [1] 25.6% | [2] 7.85% | [3] 10.2% | [4] -22.1% | [5] 13.9% | [6] 19.6%

NNc1ccc([N+](=O)[O-])cc1
inactive: [1] 23.9% | [2] 26.3% | [3] 40.9% | [4] -10.3% | [5] 54.9% | [6] 51.6%

Cc1cccc(CCl)c1
inactive: [1] -7.05% | [2] -46.3% | [3] -23.3% | [4] -0.45% | [5] -40.9% | [6] -23.4%

CC1OC(=O)C2CC3CCCCC3C(/C=C/C3CCCC(C)N3C)C12 (configuration not stated)
inactive: [1] 1.2% | [2] -11.2% | [3] -11.2% | [4] 28.4% | [5] -10.4% | [6] -2.35%

C1CCC(NC2CCCC2)CC1
inactive: [1] 18% | [2] 47.1% | [3] 32.6% | [4] 59% | [5] 12.4% | [6] 13.1%

Cc1ccc2c(c1)Cc1ccccc1-2
inactive: [1] 22.9% | [2] -17.2% | [3] 16.9% | [4] 23.7% | [5] 10.2% | [6] 34.9%

CN(C)P(=O)(N(C)C)N1CCCCC1
inactive: [1] -6.35% | [2] -10.2% | [3] 0.3% | [4] -22% | [5] -23.6% | [6] -4.3%

N.N.N.N.N.NC(=O)c1nn[n-]n1.[Cl-].[Co+3]
inactive: [1] -27.2% | [2] -3% | [3] -9.45% | [4] 0% | [5] -27.3% | [6] -17.1%

CCOC(=S)S.[Cu+2]
inactive: [1] 2.55% | [2] 4.1% | [3] -2.85% | [4] -33.6% | [5] -36% | [6] -17.1%

CCOc1cc(OCC)c(OCC)cc1/C=C/[N+](=O)[O-]
active: [1] 90% | [2] 92.7% | [3] 93.7% | [4] 77% | [5] 89.5% | [6] 95.2%

Oc1ccccc1C=NCCN=Cc1ccccc1O.[Fe]
inactive: [1] 11.8% | [2] 22.2% | [3] 5.35% | [4] 6.25% | [5] 46% | [6] 13.6%

— PubChem BioAssay (NCI)
